# Source: PubChem BioAssay
# GRK2 aptamer HTS – blocks RNA aptamer binding to human GRK2. bead flow cytometry, FAM-aptamer displacement from GRK2. inhibition of aptamer binding, % at 10 µM. hit rate 0.59% among 330,000. AID 488847;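 active means inhibition of aptamer binding above 40%, roughly 3 SD of noise, on plates passing a quality check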;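 further: median bead fluorescence of bound FAM aptamer so fluorescent compounds give negative values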
# ANO1 activ – activates or potentiates the mouse TMEM16A chloride channel. B-score at 10 µM. HEK293 TMEM16A/YFP-H148Q/I152L, iodide quench fluorescence; active compounds read low. hit rate 0.3% among 340,000;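 active means fluorescence-ratio B-score plate-corrected deviation score at least 3 library SD below zero, with starting fluorescence score within 5 deviations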;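 further: channel opened by trigger with iodide after compound preincubation; score built on the fluorescence ratio of max minus min over baseline; more negative score means more quench and so TMEM16A activation or potentiation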
# TLR9-MyD88 block – TLR9-MyD88 interaction inhibition; Q9NR96+Q99836; CHO BLA complementation TLR9-MyD88, CCF4 FRET ratio; hit rate 0.21% among 340,000; inhibition, % at 4.98 µM;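 active means inhibition above the mean over all tested compounds plus 3 SD, cut at about 21% in these data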;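 further: 0% = DMSO only wells and 100% = clavulanate BLA inhibitor control wells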
# NOD2-RIPK2 inh – blocks binding of human NOD2 to RIPK2 | O43353 | CHO BLA complementation NOD2-RIPK2, CCF4 ratio | inhibition, % at 4.98 µM | hit rate 0.38% among 360,000 | AID 624267; in the data active means inhibition above about 21%;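 further: 0% = vehicle only and 100% = reference blocker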
# Target sequence (O43353 whole entry, looked up): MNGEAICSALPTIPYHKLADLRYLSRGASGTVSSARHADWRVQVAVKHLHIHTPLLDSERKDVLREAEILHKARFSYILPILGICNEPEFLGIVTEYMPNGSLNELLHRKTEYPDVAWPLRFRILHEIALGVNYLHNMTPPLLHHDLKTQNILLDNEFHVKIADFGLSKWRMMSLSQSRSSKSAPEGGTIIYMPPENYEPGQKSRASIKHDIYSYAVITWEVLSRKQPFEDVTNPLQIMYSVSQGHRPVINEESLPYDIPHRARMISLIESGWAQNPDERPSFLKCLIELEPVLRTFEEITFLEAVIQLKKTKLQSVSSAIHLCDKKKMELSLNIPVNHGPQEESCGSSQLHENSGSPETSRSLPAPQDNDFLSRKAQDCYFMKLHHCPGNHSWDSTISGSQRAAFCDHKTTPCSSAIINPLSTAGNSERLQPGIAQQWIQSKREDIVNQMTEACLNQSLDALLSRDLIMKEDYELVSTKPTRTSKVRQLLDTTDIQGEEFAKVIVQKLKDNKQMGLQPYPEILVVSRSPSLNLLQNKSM
# TMEM16A inh – inhibitors of mouse TMEM16A calcium-activated chloride channel; Q8BHY3; HEK293 TMEM16A/YFP iodide influx fluorescence, ionomycin; normalized B-score (activity score, 25-100; higher = stronger inhibition) at 10 µM; hit rate 1.2% among 310,000; AID 588511;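 active means ratio plate-corrected score three or more library SD toward inhibition, starting fluorescence score within five deviations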;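 further: score derived from kinetic fluorescence span divided by baseline fluorescence per well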
# TLR4 MyD88 comp – inhibitors of human TLR4-MyD88 binding. HeLa CL3-4 TLR4/MyD88 BLA complementation, FRET ratio. inhibition, % at 8.4 µM. hit rate 0.18% among 200,000. AID 861; in the data active means inhibition above about 25%;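 further: 0% = vehicle and 100% = reference inhibitor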
# TLR4-MyD88 conf – confirmation of human TLR4-MyD88 binding inhibitors; inhibition, % at 8.4 µM; hit rate 50% among 350; HeLa CL3-4 BLA complementation, CCF4 FRET ratio; AID 941; shares compounds with TLR4 MyD88 comp;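 active means mean inhibition across three repeat runs above about 25% carried over from the earlier screen, limit read from the data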;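 further: plate controls were DMSO only for no effect and clavulanic acid blocking BLA at full dose for full effect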
# BLA inhibitor ct – counter-screen for TLR4-MyD88 inhibitors: beta-lactamase reporter inhibitors; shares compounds with TLR4 MyD88 comp; HeLa BLA reporter, CCF4 FRET ratio; inhibition, % at 8.4 µM; hit rate 63% among 350; AID 1237;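 active means mean inhibition over three repeats above about 26% taken from the earlier screen, limit read from the data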;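 further: HeLa cells stably expressing beta-lactamase reporter as counterscreen for TLR4-MyD88 inhibitors; 0% = DMSO and 100% = clavulanic acid full inhibition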
# The depositor's hits bear a star; i = inactive; x = no result given. Shown are actives, neighbours in structure and some others; about 2.2% of the full set was active somewhere.
SMILES,GRK2 aptamer HTS,ANO1 activ,TLR9-MyD88 block,NOD2-RIPK2 inh,TMEM16A inh,TLR4 MyD88 comp,TLR4-MyD88 conf,BLA inhibitor ct
CCSc1ncc(/C=N/Nc2ccc([N+](=O)[O-])cc2)n1C,4,i,8,14,i,44*,33*,55*
CC(C)OC(=O)/C(C#N)=C/c1ccc(-c2ccc(SC(F)F)cc2)o1,4,i,0,0,i,26*,4,21
Cc1cc(C=C2C(=O)c3ccccc3C2=O)c(C)n1-c1ccccc1,3,i,0,-3,i,10,x,x
COCC(=O)N1CCC(Oc2ccc(C(=O)N(C)CCCC3CCCC3)cc2)CC1,0,i,-1,-19,i,x,x,x
COc1cc(Cl)c(C)cc1Nc1ncccn1,0,i,-6,-13,i,x,x,x
Cc1ccc(C)c(N2CCN(C(=O)CCc3nc(-c4ccc(F)cc4)no3)CC2)c1,0,x,-1,-6,x,x,x,x
Cc1cccc(N2C(=O)/C(=C\c3ccc(C(=O)O)cc3)c3ccccc3C2=O)c1,2,i,19,4,i,45*,32*,35*
Cc1ccc(N/C(N)=N/c2nc(C)cc(C)n2)cc1,0,i,8,-3,i,-8,x,x
CC1CCCC(NC(=O)COC(=O)c2ccc(S(=O)(=O)N3CCOCC3)cc2)C1C (stereo unspecified),1,i,5,4,i,8,x,x
CCNC(=O)CC1C(=O)N(c2cccc(OC)c2)C(=O)N1CCOC (stereo unspecified),0,i,-10,2,i,25*,0,1
O=C(N/N=C/c1cc(Cl)ccc1O)C(=O)Nc1ccccc1OC(F)(F)C(F)F,4,i,7,8,i,27*,7,20
O=c1c(Br)c(Br)cnn1-c1ccccc1,x,i,9,19,x,35*,20,-6
CC(C)CSC1=NSC2=NC(=O)/C(=C\c3coc4ccccc4c3=O)C(=N)N12,3,i,9,17,i,43*,14,31*
COC(=O)c1ccc(-c2sc3nc(N4CCOCC4)c4c(c3c2N)CCCC4)o1,23,x,x,x,i,27*,24,52*
O=C1COc2ccc(C(=O)COC(=O)c3cnc(Cl)c(Cl)c3)cc2N1,0,i,0,-9,i,28*,27*,-3
COc1cc(/C=C(/C#N)c2nc3ccccc3[nH]2)ccc1OCC(=O)Nc1ccccc1C(C)C,0,i,-3,-3,i,77*,80*,113*
COc1ccc2nc3n(c(=O)c2c1)-c1cc(Cl)ccc1C(=O)NC3Cc1ccccc1 (stereo unspecified),4,x,x,x,x,x,x,x
CC(=O)Nc1ccc(NC(=O)c2ccc(CN3CCc4ccccc4C3)cc2)cc1,0,i,6,16,i,x,x,x
CCN(CC)c1ccc2cc(-c3nc(-c4ccc(OC)cc4)cs3)c(=O)oc2c1,0,x,x,x,i,80*,90*,115*
Cc1cc2ccccc2n1CCNC(=O)C1CCCCC1,12,i,-2,2,i,2,x,x
C=CCOc1nc(-c2ccncc2)nc2ccccc12,1,i,0,-6,i,25*,-8,4
CC(=O)c1c(C)n([O-])c2cc(F)c(F)cc2[n+]1=O,5,i,5,10,i,28*,26*,12
COc1ccccc1C(CNC(=O)CCNS(=O)(=O)c1ccc(Br)cc1)N1CCCC1 (stereo unspecified),x,i,-5,1,x,x,x,x
CCOC(=O)C1CCN(S(=O)(=O)c2ccc3c4c(cccc24)C(=O)N3)CC1,0,i,4,1,i,8,x,x
O=S(=O)(Nc1cc2nc3ccccc3nc2n1Cc1ccccc1)c1ccc(Cl)cc1,11,i,-2,44*,i,36*,33*,66*
SMILES,GRK2 aptamer HTS,ANO1 activ,TLR9-MyD88 block,NOD2-RIPK2 inh,TMEM16A inh,TLR4 MyD88 comp,TLR4-MyD88 conf,BLA inhibitor ct
CCN(CC)c1ccc2cc(-c3nc4ccccc4[nH]3)c(=O)oc2c1,0,i,37*,45*,i,40*,64*,78*
CC(C)(C)C(=O)Cn1ncc(Br)c(Br)c1=O,x,i,17,11,x,36*,17,5
O=C(CN1CCCc2ccccc21)NC(=O)NCc1ccccc1,1,i,6,-1,i,x,x,x
COCCNc1nc(SCC(=O)N2CCN(c3ccccc3OC)CC2)nc2ccccc12,0,i,1,-3,i,25*,-7,-3
COc1ccc(C2=NOC(C(=O)NC(C)C)C2)cc1 (stereo unspecified),0,i,-10,4,i,2,x,x
O=C(Nc1nccs1)c1cccc(N2C(=O)c3cccc4c([N+](=O)[O-])ccc(c34)C2=O)c1,0,i,0,-4,i,28*,21,32*
O=C(Nc1ccc2c(c1)Cc1ccccc1-2)c1cc2ccccc2o1,0,i,4,-6,i,9,x,x
CN(c1ccccc1)S(=O)(=O)c1ccc(NC(=O)c2ccc(-c3ccccc3)cc2)cc1,1,i,5,-4,i,10,x,x
CC1CCC(NC(=O)c2cccc(S(=O)(=O)N3CCN(c4ccccc4)CC3)c2)CC1 (stereo unspecified),3,i,0,-4,i,x,x,x
COc1ccc(OC)c(-n2c(-c3cccc(O)c3)n[nH]c2=S)c1,0,i,-1,-6,i,30*,-2,0
Cc1nn(C)c(C(=O)Sc2cccc(Cl)c2)c1[N+](=O)[O-],0,i,0,7,i,x,x,x
CCOC(=O)CC1(CCc2ccccc2)Oc2ccccc2O1,x,x,x,-23,x,x,x,x
CCOC(=O)C1=C(CSc2nc(-c3ccccc3)ccc2C#N)OC(N)=C(C#N)C1c1ccc(OC)cc1 (stereo unspecified),0,i,7,17,i,26*,15,24
Cc1ccc(N=Cc2sc(O)c3ccccc23)cc1,0,i,19,-5,i,39*,18,52*
CCCCCCCn1c2c(c(=N)c3ccccc31)CCC2,0,-5.1*,-11,7,100*,28*,30*,34*
CSCCC(C(=O)Nc1c(C)cccc1C)n1c(COc2ccc(C)cc2)nc2ccccc21 (stereo unspecified),x,x,x,-13,x,x,x,x
COC(=O)c1ccc(-c2nc3cc(Cl)c(N)cc3s2)cc1,0,i,11,9,i,38*,44*,59*
COc1ccc(CCC(=O)OCC(=O)Nc2sccc2C(N)=O)cc1OC,0,i,-10,8,x,x,x,x
